According to ChEMBL document CHEMBL1961873, “Compounds: GSK PKIS; Assays: Nanosyn kinase panel” (2012):

How the values were obtained:
[1] = biological target: Tyrosine-protein kinase CSK (Homo sapiens) (UniProt P41240); conditions: at 1 µM;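 also: each value is an averaged inhibition reading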
[2] = biological target: T1, Discoidin domain-containing receptor 2 (Homo sapiens) (UniProt Q16832); conditions: at 0.1 µM
T1 sequence (whole entry): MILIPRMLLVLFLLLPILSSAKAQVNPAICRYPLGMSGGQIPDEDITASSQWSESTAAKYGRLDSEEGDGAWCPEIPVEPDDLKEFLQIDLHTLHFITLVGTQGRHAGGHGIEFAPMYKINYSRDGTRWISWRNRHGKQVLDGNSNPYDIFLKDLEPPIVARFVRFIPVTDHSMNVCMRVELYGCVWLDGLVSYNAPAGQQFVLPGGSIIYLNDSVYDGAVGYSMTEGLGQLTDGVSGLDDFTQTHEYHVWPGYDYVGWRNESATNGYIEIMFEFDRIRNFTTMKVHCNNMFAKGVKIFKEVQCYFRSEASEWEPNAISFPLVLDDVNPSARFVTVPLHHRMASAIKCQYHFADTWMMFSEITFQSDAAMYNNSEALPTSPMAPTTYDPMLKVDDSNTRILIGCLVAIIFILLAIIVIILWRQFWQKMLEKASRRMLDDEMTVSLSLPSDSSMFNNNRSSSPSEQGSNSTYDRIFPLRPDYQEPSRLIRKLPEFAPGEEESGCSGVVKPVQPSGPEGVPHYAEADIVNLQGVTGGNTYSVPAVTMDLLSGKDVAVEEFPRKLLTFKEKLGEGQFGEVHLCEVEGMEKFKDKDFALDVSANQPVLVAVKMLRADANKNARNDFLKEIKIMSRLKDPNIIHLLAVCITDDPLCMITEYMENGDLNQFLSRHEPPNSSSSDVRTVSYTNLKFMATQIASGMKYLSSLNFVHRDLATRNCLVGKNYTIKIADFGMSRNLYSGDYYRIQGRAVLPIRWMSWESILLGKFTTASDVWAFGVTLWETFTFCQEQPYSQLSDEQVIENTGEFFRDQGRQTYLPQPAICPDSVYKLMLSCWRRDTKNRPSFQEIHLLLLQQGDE

[3] = biological target: T1, Discoidin domain-containing receptor 2 (Homo sapiens); conditions: at 1 µM
[4] = biological target: Epidermal growth factor receptor (Homo sapiens) (UniProt P00533); conditions: at 0.1 µM
Chain of Epidermal growth factor receptor (Homo sapiens) (P00533 whole entry): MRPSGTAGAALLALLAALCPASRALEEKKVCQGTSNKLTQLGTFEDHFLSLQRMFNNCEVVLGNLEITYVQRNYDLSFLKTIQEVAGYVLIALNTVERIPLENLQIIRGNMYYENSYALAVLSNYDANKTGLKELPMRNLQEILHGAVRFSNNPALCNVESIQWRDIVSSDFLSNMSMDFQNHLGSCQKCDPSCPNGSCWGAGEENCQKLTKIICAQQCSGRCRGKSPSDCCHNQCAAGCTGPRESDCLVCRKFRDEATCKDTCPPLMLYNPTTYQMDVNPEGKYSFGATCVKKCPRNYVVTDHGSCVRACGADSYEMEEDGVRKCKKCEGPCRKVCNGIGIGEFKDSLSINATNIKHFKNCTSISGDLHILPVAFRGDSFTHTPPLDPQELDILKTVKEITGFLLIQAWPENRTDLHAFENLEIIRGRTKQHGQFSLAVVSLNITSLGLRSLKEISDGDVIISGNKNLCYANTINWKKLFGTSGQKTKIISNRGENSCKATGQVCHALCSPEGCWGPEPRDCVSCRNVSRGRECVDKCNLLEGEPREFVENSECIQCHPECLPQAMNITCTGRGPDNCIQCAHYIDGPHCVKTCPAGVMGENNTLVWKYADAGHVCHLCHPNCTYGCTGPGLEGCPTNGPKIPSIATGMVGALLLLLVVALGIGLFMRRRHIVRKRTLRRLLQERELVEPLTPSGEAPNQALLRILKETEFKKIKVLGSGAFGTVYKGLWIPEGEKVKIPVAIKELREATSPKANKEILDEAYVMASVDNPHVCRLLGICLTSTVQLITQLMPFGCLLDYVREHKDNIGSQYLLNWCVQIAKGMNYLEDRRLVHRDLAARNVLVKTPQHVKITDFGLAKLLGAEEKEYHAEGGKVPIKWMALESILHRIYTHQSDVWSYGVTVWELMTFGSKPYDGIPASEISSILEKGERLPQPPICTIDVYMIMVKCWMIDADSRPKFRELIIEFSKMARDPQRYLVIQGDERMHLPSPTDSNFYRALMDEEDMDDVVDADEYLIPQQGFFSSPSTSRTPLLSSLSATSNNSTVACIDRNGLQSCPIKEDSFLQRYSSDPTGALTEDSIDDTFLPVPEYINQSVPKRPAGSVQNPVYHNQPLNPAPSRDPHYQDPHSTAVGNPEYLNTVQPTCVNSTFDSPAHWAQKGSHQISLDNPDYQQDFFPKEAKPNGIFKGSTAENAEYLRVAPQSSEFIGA

[5] = biological target: Epidermal growth factor receptor (Homo sapiens) (UniProt P00533); conditions: at 1 µM
[6] = system: Epidermal growth factor receptor (Homo sapiens), P00533 [L858R]; conditions: at 0.1 µM
[7] = system: Epidermal growth factor receptor (Homo sapiens), P00533 [L858R]; conditions: at 1 µM
[8] = system: Epidermal growth factor receptor (Homo sapiens), P00533 [L861Q]; conditions: at 0.1 µM
Chain of Epidermal growth factor receptor (Homo sapiens), P00533 [L861Q] (P00533 whole entry L861Q): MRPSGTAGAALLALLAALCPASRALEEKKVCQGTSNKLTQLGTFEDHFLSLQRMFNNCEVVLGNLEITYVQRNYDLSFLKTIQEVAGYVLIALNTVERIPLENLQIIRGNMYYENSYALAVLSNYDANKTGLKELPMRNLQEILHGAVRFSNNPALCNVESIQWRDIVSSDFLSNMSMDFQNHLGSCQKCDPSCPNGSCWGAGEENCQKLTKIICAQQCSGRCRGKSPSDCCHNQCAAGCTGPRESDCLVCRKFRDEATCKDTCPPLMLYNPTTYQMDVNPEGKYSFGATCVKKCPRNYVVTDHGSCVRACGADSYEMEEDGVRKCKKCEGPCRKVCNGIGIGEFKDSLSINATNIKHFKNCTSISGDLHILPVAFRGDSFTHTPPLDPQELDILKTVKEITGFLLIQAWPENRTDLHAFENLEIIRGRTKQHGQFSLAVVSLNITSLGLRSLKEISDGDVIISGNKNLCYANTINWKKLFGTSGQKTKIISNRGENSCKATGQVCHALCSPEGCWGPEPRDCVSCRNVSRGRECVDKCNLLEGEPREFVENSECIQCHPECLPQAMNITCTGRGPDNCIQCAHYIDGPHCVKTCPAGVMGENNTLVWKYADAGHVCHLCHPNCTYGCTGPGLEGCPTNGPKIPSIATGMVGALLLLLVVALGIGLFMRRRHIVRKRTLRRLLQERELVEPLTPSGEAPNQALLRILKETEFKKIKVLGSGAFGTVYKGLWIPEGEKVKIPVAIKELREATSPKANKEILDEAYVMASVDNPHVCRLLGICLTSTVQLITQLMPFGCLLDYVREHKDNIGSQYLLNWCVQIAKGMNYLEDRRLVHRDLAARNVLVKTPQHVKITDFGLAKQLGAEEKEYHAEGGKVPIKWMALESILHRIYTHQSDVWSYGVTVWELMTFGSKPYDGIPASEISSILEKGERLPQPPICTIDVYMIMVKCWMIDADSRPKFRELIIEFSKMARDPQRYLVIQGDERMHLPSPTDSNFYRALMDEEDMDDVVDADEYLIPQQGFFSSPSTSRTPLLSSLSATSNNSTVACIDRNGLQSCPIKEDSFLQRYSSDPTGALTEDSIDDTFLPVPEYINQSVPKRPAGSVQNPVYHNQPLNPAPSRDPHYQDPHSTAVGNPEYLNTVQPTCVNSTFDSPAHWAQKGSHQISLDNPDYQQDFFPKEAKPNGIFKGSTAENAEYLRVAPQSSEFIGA

[9] = system: Epidermal growth factor receptor (Homo sapiens), P00533 [L861Q]; conditions: at 1 µM
[10] = system: Epidermal growth factor receptor (Homo sapiens), P00533 [T790M]; conditions: at 0.1 µM
[11] = system: Epidermal growth factor receptor (Homo sapiens), P00533 [T790M]; conditions: at 1 µM
[12] = system: Epidermal growth factor receptor (Homo sapiens), P00533 [L858R,T790M]; conditions: at 0.1 µM
Chain of Epidermal growth factor receptor (Homo sapiens), P00533 [L858R,T790M] (P00533 whole entry T790M/L858R, looked up): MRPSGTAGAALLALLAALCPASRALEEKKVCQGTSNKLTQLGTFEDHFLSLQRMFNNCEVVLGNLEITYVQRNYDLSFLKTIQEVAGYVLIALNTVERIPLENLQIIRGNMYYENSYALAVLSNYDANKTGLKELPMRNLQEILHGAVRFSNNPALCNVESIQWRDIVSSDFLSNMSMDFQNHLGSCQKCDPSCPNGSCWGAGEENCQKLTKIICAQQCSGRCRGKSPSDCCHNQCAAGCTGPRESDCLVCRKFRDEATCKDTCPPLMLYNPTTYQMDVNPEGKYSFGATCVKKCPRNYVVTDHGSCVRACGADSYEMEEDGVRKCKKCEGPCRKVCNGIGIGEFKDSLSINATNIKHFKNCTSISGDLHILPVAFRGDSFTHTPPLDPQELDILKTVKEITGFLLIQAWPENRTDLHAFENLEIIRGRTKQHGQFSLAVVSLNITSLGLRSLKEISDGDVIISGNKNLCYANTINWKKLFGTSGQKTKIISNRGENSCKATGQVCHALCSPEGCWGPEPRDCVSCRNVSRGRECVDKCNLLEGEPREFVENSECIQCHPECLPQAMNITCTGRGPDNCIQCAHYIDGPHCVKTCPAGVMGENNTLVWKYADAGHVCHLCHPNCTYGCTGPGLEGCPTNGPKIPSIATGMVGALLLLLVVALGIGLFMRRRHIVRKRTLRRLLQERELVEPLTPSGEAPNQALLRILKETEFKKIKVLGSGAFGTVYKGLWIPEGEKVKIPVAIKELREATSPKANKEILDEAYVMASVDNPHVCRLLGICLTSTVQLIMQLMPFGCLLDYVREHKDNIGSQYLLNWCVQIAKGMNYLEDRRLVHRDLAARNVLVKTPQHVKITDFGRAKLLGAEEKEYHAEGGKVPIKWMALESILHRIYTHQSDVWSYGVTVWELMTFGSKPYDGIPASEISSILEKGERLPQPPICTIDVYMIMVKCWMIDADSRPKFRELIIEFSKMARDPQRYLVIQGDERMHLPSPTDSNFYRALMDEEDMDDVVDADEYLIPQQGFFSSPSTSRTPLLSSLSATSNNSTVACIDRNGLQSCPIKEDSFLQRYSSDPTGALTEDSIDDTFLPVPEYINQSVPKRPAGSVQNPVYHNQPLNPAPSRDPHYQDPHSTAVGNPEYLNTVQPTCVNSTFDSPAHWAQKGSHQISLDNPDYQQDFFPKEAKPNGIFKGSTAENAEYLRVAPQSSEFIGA

[13] = system: Epidermal growth factor receptor (Homo sapiens), P00533 [L858R,T790M]; conditions: at 1 µM
[14] = biological target: Ephrin type-A receptor 2 (Homo sapiens) (UniProt P29317); conditions: at 0.1 µM
Chain of Ephrin type-A receptor 2 (Homo sapiens) (P29317 whole entry): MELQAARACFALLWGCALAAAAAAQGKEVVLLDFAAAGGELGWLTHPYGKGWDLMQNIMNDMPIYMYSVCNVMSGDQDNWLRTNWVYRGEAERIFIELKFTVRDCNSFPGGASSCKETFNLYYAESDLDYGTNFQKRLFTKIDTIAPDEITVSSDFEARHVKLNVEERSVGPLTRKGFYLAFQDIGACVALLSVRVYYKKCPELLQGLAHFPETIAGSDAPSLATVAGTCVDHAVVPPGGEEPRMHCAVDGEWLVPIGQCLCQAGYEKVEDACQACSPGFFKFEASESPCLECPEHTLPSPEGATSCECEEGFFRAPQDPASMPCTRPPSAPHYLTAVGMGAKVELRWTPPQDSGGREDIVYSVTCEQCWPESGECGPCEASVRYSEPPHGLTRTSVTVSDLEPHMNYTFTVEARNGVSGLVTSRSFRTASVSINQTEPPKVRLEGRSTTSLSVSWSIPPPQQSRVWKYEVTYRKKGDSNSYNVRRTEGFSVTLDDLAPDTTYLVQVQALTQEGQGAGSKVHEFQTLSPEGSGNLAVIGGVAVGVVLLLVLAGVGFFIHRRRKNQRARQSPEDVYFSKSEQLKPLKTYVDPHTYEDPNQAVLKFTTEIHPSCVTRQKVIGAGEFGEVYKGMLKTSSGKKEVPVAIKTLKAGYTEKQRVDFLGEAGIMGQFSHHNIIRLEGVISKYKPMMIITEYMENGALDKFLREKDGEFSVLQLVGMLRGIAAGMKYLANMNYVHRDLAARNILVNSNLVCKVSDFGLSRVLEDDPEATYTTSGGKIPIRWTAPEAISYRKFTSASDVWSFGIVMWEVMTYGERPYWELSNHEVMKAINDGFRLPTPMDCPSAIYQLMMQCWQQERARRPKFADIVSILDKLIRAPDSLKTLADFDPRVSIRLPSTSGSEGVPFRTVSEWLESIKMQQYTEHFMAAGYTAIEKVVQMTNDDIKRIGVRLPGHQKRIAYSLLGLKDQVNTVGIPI

[15] = biological target: Ephrin type-A receptor 2 (Homo sapiens) (UniProt P29317); conditions: at 1 µM
[16] = biological target: T2, Ephrin type-A receptor 3 (Homo sapiens) (UniProt P29320); conditions: at 0.1 µM
T2 sequence (whole entry): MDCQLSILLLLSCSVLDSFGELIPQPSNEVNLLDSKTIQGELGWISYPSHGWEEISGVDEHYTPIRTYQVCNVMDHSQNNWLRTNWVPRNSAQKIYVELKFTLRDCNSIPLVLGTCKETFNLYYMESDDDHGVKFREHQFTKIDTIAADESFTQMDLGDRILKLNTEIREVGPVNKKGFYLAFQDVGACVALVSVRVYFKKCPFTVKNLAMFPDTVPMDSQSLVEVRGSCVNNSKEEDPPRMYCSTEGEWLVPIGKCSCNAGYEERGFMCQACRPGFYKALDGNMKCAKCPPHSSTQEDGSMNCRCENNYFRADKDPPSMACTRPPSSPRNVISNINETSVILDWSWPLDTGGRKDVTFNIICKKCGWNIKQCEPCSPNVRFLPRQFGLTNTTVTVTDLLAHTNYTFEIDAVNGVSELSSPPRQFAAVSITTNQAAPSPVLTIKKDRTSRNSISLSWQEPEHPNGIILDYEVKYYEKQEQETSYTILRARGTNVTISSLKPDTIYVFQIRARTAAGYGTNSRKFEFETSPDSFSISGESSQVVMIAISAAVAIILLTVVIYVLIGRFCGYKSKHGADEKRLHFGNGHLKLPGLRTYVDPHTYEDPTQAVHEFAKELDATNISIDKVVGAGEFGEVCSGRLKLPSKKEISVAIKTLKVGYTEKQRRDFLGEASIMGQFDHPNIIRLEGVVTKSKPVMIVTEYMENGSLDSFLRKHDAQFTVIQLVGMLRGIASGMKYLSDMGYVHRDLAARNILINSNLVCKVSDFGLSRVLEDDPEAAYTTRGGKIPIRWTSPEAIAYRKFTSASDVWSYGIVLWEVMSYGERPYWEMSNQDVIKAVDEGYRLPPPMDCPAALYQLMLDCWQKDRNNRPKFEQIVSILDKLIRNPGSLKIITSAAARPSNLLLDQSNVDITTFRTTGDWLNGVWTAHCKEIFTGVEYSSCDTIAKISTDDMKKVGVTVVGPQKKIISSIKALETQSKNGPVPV

[17] = biological target: T2, Ephrin type-A receptor 3 (Homo sapiens); conditions: at 1 µM
[18] = biological target: Ephrin type-A receptor 4 (Homo sapiens) (UniProt P54764); conditions: at 0.1 µM
[19] = biological target: Ephrin type-A receptor 4 (Homo sapiens) (UniProt P54764); conditions: at 1 µM
[20] = biological target: T3, Ephrin type-B receptor 2 (Homo sapiens) (UniProt P29323); conditions: at 0.1 µM;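 also: reported as mean inhibition of EPHB2, from the GSK PKIS dataset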
T3 sequence (whole entry): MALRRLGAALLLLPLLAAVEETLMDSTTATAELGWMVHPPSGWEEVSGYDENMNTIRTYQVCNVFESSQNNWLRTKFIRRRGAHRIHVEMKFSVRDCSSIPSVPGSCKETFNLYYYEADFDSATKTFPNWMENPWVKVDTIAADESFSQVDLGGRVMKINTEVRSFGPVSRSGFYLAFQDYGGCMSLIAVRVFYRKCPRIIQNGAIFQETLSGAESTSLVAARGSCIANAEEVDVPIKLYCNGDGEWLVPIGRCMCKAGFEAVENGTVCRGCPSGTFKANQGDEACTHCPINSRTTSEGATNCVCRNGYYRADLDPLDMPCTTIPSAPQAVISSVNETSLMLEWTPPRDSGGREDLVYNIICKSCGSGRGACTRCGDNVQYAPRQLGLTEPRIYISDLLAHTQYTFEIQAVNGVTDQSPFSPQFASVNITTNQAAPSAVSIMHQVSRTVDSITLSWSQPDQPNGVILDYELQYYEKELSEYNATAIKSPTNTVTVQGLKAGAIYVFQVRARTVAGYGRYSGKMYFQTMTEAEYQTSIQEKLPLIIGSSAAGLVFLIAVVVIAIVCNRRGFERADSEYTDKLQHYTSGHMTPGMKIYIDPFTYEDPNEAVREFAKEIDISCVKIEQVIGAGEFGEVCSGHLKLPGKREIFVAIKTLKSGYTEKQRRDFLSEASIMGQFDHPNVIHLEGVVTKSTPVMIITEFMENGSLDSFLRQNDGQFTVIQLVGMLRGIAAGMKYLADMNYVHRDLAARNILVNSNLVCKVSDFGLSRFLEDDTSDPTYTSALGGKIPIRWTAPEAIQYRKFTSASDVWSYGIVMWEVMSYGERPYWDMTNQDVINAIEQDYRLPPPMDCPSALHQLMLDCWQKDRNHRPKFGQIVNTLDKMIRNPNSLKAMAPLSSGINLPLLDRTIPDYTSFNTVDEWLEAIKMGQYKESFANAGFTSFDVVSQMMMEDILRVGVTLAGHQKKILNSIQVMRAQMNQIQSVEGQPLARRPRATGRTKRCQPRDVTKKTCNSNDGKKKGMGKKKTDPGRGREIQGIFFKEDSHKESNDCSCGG

Chain of Tyrosine-protein kinase CSK (Homo sapiens) (P41240 2-450 limits assumed): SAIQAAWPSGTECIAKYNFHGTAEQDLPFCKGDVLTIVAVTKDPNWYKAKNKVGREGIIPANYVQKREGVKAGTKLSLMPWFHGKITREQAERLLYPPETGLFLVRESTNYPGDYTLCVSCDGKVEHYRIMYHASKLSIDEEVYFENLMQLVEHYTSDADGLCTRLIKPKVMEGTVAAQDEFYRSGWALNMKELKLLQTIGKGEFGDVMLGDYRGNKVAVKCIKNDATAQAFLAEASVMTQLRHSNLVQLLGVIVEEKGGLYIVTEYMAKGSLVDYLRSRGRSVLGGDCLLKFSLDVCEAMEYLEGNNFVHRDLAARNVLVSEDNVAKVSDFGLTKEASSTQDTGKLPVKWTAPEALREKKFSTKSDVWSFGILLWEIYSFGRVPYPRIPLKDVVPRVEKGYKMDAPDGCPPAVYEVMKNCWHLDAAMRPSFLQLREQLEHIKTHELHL

SMILES | inhibition [1] [%] | inhibition [2] [%] | inhibition [3] [%] | inhibition [4] [%] | inhibition [5] [%] | inhibition [6] [%] | inhibition [7] [%] | inhibition [8] [%] | inhibition [9] [%] | inhibition [10] [%] | inhibition [11] [%] | inhibition [12] [%] | inhibition [13] [%] | inhibition [14] [%] | inhibition [15] [%] | inhibition [16] [%] | inhibition [17] [%] | inhibition [18] [%] | inhibition [19] [%] | inhibition [20] [%]
Nc1ncnc2occ(-c3ccc(NC(=O)Nc4cccc(C(F)(F)F)c4)cc3)c12 | 44.4 | 64 | 79.2 | 1.36 | 7.97 | 3.92 | 6.22 | 2.76 | 3.15 | 2.8 | 4.59 | 0.78 | 5.43 | 17.2 | 85 | 18.4 | 50.6 | 46.8 | 78.3 | 74.1
COc1cc2ncn(-c3cc(O[C@@H](C)c4ccccc4Cl)c(C(N)=O)s3)c2cc1OC | 5.68 | 1.33 | 1.58 | 0.08 | 7.32 | 5.96 | 26.9 | 3.26 | 7.73 | 1.35 | 2.06 | 1.8 | 5.2 | 1.55 | 1.17 | 1.7 | 6.21 | 6.22 | 14.2 | 7.76
COc1cc(C=NNc2ncnc3c2cnn3-c2ccccc2)ccc1O | 5.56 | 5.59 | 13.6 | 6.29 | 36.2 | 27.3 | 79.6 | 6.66 | 38.2 | 0.71 | 2.02 | 3.12 | 13.3 | 3.61 | 11.4 | 4.47 | 8.46 | 10.2 | 17.1 | 9.57
Cc1ccc(NC(=O)c2ccnc(N3CCCC3)c2)cc1-c1ccc(C(=O)NCC2CC2)cc1 | -0.29 | 3.77 | 22.6 | -4.33 | -3.35 | -1.08 | -0.58 | 2.11 | -3.41 | 1.68 | 0.9 | -0.13 | 2.67 | -2.27 | -2.02 | -0.85 | -0.25 | 7.04 | 5.58 | 4.55
N#Cc1c(NC(=O)c2cccc3ccccc23)sc2c1CCCC2 | 0.21 | 2.55 | 2.6 |  |  |  |  |  |  |  |  |  |  | -4.77 | -1.43 | 2.05 | 4.38 | 6.92 | 2.64 | 5.23
COc1ccc(-c2nn3ncccc3c2-c2ccnc(Nc3ccc(Cl)c(C(F)(F)F)c3)n2)cc1 | 5.3 | 0.69 | 3.24 | 0.68 | 3.67 | 1.63 | 14.3 | 2 | 5.96 | 0.44 | 3.31 | 0.9 | 4.78 | 0.97 | 0.97 | 3.2 | 3.4 | 6.57 | 10.2 | 3.9
COc1cc2ncn(-c3cc(O[C@H](C)c4ccccc4Cl)c(C(N)=O)s3)c2cc1OC | 10.1 | 8.95 | 12 | 3.12 | 3.34 | 3.8 | 14.9 | 2.61 | 5.37 | 1.29 | 6.04 | 3.14 | 6.52 | 5.44 | 6.5 | 3.58 | 14.3 | 18.9 | 26.8 | 16.6
CC1=C(C(=O)Nc2ccc3[nH]ncc3c2)C(c2ccc(F)cc2)NC(=O)N1 (stereo not given) | 1.35 | 0.44 | 0.08 | -0.6 | 1.27 | 3.85 | 4.77 | 2.31 | 1.33 | 0.71 | 0.87 | -2.35 | -1.39 | -2.91 | -2.18 | 2.51 | 2.14 | 4.19 | 4.52 | 2.76
CC(C)=Cc1cccc2c1/C(=N/Nc1ccc(S(N)(=O)=O)cc1)C(=O)N2 | 1.41 | 0.85 | 7.39 | 2.03 | 5.14 | 1.48 | 9.14 | 1.19 | 3.55 | 1.38 | 1.05 | 2.29 | 2.58 | 0.83 | 3.1 | 2.78 | 3.12 | 4.39 | 11 | 1.72
Fc1cccc(COc2ccc(Nc3ncnc4sc(-c5cccs5)cc34)cc2Cl)c1 | 3.11 | -0.48 | 0.6 |  |  |  |  |  |  |  |  |  |  | -3.04 | -2.75 | -3.5 | -1.54 | -0.88 | 2.82 | 5.23
CC1=C(C(=O)Nc2ccc3[nH]ncc3c2)C(c2ccc3ccccc3c2)CC(=O)N1 (stereo not given) | 8.49 | 1.3 | 0.24 | 1.29 | 5.76 | 3.81 | 6.61 | 2.89 | 1.33 | 1.06 | 3.65 | 4.92 | 23.5 | -0.93 | 0.37 | 3.77 | 6.3 | 6.86 | 10.2 | 7.74
